From ChEMBL document CHEMBL1961873, “Compounds: GSK PKIS; Assays: Nanosyn kinase panel” (2012) come the findings set out here.

Assay [1] has as its target 5'-AMP-activated protein kinase catalytic subunit alpha-2 (Homo sapiens) (UniProt P54646). Conditions: at 1 µM.
Assay [2] deals with T1, NUAK family SNF1-like kinase 1 (Homo sapiens) (UniProt O60285).
T1 sequence (whole entry): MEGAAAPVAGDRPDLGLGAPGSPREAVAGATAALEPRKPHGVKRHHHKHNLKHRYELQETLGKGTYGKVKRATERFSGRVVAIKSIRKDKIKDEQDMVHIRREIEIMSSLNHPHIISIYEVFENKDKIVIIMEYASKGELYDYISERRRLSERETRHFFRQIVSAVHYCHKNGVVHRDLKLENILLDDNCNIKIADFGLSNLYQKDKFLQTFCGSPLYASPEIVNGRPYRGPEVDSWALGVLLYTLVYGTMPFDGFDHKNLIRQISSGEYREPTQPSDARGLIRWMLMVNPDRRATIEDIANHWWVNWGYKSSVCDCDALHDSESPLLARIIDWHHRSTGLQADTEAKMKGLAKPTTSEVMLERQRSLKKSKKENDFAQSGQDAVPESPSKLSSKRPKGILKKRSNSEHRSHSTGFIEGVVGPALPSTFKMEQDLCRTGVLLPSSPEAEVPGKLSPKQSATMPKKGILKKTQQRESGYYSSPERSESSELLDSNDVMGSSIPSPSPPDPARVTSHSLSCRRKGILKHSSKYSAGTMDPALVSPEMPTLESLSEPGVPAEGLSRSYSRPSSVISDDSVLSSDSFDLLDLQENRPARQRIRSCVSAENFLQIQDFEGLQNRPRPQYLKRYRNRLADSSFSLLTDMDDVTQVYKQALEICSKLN
Conditions: at 0.1 µM.

In assay [3] the target is T1, NUAK family SNF1-like kinase 1 (Homo sapiens). Conditions: at 1 µM.
Assay [4] concerns the target T2, Serine/threonine-protein kinase BRSK1 (Homo sapiens) (UniProt Q8TDC3).
T2 sequence (whole entry): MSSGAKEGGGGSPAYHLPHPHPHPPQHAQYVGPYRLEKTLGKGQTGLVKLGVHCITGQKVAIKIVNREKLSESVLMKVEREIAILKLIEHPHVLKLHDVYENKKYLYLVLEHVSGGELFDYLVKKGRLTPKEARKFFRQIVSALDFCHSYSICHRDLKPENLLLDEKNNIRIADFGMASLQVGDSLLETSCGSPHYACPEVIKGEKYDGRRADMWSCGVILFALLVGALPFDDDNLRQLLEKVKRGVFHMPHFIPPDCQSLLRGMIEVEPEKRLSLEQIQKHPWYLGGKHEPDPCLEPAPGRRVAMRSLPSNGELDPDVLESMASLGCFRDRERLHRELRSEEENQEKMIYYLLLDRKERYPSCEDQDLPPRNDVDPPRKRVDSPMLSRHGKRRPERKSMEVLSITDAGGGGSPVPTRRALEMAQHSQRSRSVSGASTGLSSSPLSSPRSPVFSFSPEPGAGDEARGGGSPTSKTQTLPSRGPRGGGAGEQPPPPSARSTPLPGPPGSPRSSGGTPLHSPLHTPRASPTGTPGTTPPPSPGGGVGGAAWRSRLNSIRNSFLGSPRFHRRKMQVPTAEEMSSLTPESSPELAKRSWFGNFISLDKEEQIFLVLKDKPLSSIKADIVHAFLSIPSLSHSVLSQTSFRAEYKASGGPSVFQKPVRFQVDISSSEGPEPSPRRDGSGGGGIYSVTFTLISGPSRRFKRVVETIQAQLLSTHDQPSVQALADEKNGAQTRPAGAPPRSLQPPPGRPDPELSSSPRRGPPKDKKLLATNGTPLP
The following applies: at 0.1 µM.

The target of assay [5] is T2, Serine/threonine-protein kinase BRSK1 (Homo sapiens). Conditions: at 1 µM.
Assay [6] deals with T3, Serine/threonine-protein kinase BRSK2 (Homo sapiens) (UniProt Q8IWQ3).
T3 sequence (whole entry): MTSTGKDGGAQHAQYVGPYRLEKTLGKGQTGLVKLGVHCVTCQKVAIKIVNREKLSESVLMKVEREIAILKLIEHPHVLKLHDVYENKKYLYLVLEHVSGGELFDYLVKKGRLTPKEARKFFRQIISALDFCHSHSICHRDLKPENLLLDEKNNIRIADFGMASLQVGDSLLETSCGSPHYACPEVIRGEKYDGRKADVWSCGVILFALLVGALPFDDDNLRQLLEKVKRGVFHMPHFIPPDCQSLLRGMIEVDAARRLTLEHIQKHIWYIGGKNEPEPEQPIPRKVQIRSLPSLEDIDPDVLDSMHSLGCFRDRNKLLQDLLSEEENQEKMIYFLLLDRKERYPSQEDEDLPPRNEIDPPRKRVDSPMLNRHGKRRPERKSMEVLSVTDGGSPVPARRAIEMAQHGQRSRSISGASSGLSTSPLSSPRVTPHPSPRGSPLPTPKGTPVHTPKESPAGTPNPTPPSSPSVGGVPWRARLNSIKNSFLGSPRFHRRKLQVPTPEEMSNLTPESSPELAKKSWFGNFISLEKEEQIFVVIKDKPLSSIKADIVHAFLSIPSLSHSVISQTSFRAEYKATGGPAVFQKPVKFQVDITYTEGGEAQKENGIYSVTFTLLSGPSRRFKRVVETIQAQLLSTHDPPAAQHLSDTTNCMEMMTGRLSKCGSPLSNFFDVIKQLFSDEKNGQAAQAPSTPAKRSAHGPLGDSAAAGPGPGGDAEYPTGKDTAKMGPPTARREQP
Conditions: at 0.1 µM.

Assay [7] has as its target T3, Serine/threonine-protein kinase BRSK2 (Homo sapiens). Conditions: at 1 µM.
The target in assay [8] is Calcium/calmodulin-dependent protein kinase type 1D (Homo sapiens) (UniProt Q8IU85). Conditions: at 0.1 µM.
Sequence of Calcium/calmodulin-dependent protein kinase type 1D (Homo sapiens) (Q8IU85 whole entry, looked up): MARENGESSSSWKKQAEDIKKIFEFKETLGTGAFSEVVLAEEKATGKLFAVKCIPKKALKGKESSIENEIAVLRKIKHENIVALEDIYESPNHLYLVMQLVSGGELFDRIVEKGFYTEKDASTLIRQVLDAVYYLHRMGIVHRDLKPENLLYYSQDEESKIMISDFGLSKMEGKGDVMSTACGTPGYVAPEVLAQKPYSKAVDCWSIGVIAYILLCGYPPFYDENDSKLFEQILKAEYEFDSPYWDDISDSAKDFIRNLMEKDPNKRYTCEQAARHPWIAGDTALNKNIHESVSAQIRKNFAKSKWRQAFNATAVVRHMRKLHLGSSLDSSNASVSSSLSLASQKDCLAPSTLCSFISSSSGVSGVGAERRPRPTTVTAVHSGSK
Assay [9] shares this target. Conditions: at 1 µM.
Assay [10] concerns the target Calcium/calmodulin-dependent protein kinase type II subunit alpha (Homo sapiens) (UniProt Q9UQM7). Conditions: at 0.1 µM.
The target is the same in assay [11]. The following applies: at 1 µM.
The target in assay [12] is Calcium/calmodulin-dependent protein kinase type II subunit delta (Homo sapiens) (UniProt Q13557). Conditions: at 0.1 µM.
Sequence of Calcium/calmodulin-dependent protein kinase type II subunit delta (Homo sapiens) (Q13557 whole entry): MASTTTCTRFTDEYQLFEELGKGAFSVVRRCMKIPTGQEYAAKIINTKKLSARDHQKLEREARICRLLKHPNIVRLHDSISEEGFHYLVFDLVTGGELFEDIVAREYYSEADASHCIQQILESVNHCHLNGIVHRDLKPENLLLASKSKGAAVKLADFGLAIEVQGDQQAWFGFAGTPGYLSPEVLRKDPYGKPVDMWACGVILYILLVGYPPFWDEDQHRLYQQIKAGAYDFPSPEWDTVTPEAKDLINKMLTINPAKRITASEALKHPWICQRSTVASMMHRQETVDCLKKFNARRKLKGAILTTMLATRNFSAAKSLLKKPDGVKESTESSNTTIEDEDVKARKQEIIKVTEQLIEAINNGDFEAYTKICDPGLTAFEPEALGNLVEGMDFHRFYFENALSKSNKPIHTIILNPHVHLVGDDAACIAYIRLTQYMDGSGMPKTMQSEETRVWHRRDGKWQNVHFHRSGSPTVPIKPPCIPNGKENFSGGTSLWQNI
Assay [13] shares this target. The following applies: at 1 µM.
The target of assay [14] is T4, Calcium/calmodulin-dependent protein kinase type IV (Homo sapiens) (UniProt Q16566).
T4 sequence (whole entry): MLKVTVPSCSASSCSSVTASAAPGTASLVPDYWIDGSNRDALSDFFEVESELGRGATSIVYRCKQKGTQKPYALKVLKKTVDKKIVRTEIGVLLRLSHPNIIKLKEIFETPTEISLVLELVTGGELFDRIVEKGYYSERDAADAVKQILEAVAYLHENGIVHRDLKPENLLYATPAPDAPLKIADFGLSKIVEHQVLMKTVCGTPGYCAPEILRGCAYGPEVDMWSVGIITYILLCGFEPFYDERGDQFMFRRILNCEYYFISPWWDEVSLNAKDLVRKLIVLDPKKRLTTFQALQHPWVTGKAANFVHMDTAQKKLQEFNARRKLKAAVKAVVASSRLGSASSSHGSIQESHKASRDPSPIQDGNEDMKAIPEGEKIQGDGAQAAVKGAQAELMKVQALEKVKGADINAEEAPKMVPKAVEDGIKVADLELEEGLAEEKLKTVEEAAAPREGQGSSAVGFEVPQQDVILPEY
Conditions: at 0.1 µM.

In assay [15] the target is T4, Calcium/calmodulin-dependent protein kinase type IV (Homo sapiens). Conditions: at 1 µM.
Assay [16] has as its target T5, Serine/threonine-protein kinase Chk1 (Homo sapiens) (UniProt O14757).
T5 sequence (whole entry): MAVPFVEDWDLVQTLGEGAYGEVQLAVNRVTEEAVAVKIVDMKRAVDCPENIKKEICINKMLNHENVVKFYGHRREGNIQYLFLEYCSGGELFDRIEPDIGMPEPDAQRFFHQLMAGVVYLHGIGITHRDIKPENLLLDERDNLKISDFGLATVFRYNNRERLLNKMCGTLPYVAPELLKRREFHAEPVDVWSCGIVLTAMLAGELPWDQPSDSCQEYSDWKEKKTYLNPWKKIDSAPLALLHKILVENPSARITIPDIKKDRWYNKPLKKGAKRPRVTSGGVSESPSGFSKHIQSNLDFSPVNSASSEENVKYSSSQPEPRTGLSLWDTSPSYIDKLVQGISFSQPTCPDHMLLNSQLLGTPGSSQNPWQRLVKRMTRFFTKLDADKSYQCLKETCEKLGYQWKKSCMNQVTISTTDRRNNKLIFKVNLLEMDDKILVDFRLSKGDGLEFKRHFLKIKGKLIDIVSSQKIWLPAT
Conditions: at 0.1 µM.

Assay [17] has as its target T5, Serine/threonine-protein kinase Chk1 (Homo sapiens). Conditions: at 1 µM.
Assay [18] has as its target Serine/threonine-protein kinase Chk2 (Homo sapiens) (UniProt O96017). The following applies: at 0.1 µM.
Assay [19] has the same target. Conditions: at 1 µM.
Assay [20] has as its target Death-associated protein kinase 1 (Homo sapiens) (UniProt P53355). The following applies: at 0.1 µM.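 Also: reported figure is the mean inhibition of DAPK1.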

Sequence of 5'-AMP-activated protein kinase catalytic subunit alpha-2 (Homo sapiens) (P54646 whole entry, looked up): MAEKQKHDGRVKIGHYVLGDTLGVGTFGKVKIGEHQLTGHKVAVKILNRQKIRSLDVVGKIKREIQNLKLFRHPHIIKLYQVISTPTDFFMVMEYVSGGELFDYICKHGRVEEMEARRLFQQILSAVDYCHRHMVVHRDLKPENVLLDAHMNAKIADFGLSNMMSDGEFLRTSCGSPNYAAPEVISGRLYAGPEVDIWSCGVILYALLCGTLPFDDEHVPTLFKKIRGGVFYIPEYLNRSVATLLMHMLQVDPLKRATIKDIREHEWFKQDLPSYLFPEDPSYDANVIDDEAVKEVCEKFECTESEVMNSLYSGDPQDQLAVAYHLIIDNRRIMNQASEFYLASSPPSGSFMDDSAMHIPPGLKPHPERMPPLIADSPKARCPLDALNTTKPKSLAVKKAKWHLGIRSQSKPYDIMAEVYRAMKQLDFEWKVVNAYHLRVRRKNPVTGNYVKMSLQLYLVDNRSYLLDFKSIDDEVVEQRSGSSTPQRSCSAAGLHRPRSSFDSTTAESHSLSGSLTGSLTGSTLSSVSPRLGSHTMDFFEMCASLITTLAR
Sequence of Death-associated protein kinase 1 (Homo sapiens) (P53355 whole entry, looked up): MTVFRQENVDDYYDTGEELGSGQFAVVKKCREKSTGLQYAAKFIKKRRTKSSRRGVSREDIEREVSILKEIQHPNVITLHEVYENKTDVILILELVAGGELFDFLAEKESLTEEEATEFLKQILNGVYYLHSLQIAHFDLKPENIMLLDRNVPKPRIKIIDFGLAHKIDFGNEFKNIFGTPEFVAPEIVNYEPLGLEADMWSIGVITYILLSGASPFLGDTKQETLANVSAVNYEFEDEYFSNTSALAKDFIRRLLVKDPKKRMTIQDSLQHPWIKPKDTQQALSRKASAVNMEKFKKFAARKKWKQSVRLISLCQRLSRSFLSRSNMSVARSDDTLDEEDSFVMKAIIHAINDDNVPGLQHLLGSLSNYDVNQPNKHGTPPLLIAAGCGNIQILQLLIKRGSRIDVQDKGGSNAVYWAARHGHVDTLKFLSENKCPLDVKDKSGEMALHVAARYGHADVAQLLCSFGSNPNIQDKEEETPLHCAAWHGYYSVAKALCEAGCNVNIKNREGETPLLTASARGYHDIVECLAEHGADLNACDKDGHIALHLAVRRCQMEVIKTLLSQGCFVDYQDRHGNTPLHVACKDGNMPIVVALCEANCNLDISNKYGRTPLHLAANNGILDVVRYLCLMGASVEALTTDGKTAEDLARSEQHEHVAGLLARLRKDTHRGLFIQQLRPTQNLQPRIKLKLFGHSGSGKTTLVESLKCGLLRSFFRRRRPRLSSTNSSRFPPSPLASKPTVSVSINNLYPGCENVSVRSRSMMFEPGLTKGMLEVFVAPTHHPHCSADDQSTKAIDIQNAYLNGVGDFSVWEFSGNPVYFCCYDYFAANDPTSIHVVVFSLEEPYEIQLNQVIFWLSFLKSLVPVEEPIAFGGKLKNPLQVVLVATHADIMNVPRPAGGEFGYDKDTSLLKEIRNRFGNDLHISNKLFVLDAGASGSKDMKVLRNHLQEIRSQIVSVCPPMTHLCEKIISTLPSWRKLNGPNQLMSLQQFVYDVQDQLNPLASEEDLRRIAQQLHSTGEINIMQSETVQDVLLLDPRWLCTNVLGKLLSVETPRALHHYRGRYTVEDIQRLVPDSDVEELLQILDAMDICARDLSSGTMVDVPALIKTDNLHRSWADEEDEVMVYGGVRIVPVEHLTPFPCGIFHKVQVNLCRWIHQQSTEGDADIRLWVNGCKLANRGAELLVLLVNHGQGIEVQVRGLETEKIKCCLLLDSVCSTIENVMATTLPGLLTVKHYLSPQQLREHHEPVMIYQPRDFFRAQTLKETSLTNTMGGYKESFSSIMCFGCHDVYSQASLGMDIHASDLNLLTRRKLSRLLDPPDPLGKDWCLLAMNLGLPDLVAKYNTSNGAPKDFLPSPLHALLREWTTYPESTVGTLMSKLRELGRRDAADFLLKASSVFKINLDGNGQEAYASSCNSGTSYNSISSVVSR
Sequence of Calcium/calmodulin-dependent protein kinase type II subunit alpha (Homo sapiens) (Q9UQM7 whole entry): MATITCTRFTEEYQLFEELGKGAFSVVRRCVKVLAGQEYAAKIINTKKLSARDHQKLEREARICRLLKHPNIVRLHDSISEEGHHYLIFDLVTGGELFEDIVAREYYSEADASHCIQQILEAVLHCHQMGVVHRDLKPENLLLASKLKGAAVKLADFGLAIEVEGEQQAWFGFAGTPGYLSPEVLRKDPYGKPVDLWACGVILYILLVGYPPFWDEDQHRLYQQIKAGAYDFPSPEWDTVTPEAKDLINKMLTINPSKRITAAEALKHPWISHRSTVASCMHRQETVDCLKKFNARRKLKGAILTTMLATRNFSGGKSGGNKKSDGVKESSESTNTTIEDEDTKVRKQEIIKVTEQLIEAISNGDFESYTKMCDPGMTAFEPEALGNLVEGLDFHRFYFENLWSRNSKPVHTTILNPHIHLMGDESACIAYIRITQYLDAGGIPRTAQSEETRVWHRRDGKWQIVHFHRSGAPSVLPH
Sequence of Serine/threonine-protein kinase Chk2 (Homo sapiens) (O96017 whole entry): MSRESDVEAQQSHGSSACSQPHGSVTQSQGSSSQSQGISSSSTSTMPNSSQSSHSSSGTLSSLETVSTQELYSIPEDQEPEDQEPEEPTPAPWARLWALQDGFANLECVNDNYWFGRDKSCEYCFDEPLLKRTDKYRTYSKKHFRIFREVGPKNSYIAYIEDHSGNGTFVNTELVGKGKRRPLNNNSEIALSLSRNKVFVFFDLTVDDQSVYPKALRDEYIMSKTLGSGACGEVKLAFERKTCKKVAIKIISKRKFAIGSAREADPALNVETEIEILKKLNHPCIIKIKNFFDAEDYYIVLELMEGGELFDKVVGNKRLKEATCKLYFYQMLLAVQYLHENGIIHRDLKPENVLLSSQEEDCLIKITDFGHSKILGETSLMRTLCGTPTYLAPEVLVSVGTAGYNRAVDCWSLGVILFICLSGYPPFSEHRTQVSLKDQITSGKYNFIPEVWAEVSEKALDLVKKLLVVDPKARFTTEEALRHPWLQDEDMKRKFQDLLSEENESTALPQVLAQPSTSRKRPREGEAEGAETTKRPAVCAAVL

By inhibition is commonly meant the drop in the measured response relative to a control, in per cent. In the case of `O=C(NCC1CC1)c1ccc(-c2cccc(C(=O)NC3CC3)c2)cc1`, the inhibition came to 1.74% in assay [1]; 1.06% in assay [2]; 4.26% in assay [3]; 1.95% in [4]; 0.89% in assay [5]; 1.44% in assay [6]. The inhibition in assay [7] is -1.6%; in assay [8] it was 0.99%; in assay [9], 2.29%; in assay [10] it was 2.2%; in [11], 2.74%; in [12], 2.24%. Moreover, the inhibition in assay [13] is 3.64%; in [14], 0.89%; in [15], 2%; in [16] it was -3.93%; in assay [17] it was 2.12%; in [18], 0.96%. The results for the inhibition in assay [19] and in [20] were 0.33% and 2.26%, respectively.

Take `Cc1ccc(NC(=O)c2ccoc2)cc1-c1ccc(C(=O)NCC2CC2)cc1`: the inhibition in [1] was 1.09%; in assay [2], -0.47%; in [3] it was -0.78%; in assay [4], 0%; in assay [5], 0.43%; in [6], 1.99%. The inhibition in assay [7] was 0.95%; in assay [8] it was -0.63%; in assay [9], -1.53%; in [10], 1.08%; in assay [11], -3.72%; in [12], 1.18%. For the same compound, the inhibition in [13] is -0.48%; in assay [14], -0.8%; in assay [15], -1.43%; in assay [16] it was 2%; in [17], 1.01%; in assay [18], 1.96%. Moreover, the inhibition in assay [19] is 1.43%; in assay [20] it was 3.89%.

For `COc1ccc2cc(-c3c(-c4ccncc4)nc(-c4ccc([S+](C)[O-])cc4C)n3C)ccc2c1` (stereo not given), the inhibition was 1.05% in [1]; -1.98% in assay [2]; 4.95% in assay [3]; -0.02% in assay [4]; 3.28% in [5]; 0.33% in assay [6]. For the same compound, the inhibition was 3.47% in [7]; 0% in [8]; 1.15% in assay [9]; -2.89% in assay [10]; -1.04% in assay [11]; -0.62% in [12]. The inhibition is 0.45% in assay [13]; 0.58% in [14]; 1.17% in [15]; -4.29% in assay [16]; -9.96% in assay [17]; -6.42% in [18]. In addition, the inhibition in [19] is -5.67%; in assay [20] it was -9.46%.
